Results from PubChem BioAssay (NCATS).
Results filed as inconclusive are left out. A call without a number means that no potency is given here. Active and inactive are the calls of the source. Unless noted, the call rests on the fitted dose curve; in most records, active means well fitted curve in the direction sought with a large enough effect; inconclusive means small, poorly fitted or top-dose-only effect, or another doubt; inactive means no such curve, though single readings can be large; an effect the other way counts as inactive or inconclusive.

What was measured:
[1] = Nrf2 qHTS screen for inhibitors: Validation (AID 493153; active means well fitted inhibition curve with a large enough effect in the main read-out, with a control signal flat, not every such curve was filed as active); settings: Potency: luciferase luminescence; viability change: measured here: cytotoxicity max response
How it was run: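 Concentration-response test in A549 ARE_Fluc reporter cells (5% FBS OPTI-MEM), compound exposure 18-24 h at 37°C, 5% CO2. Cell viability measured first by CellTiter-Fluor fluorescence; ARE-driven luciferase luminescence then measured as Nrf2 activity.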

[2] = qHTS for Inhibitors of Cell Surface uPA Generation: Validation Assay (AID 493164);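 further: RAW 264.7 macrophage cells exposed to compound for 18 h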
How it was run: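 Compounds are titrated over seven points (2.45 nM–38.3 uM final) onto pre-plated RAW 264.7 cells and incubated for 18 h. Retained intracellular ATP, measured with ATP-Lite, indicates blocked lethal factor entry.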

[3] = target: Peptidyl-prolyl cis-trans isomerase NIMA-interacting 1 (Homo sapiens) (UniProt Q13526); test: qHTS Validation Assay to Find Inhibitors of Pin1 (AID 504536; active means well fitted inhibition curve with a large enough effect in the polarisation, with a control signal flat, not every such curve was filed as active; the % refers to the polarisation)
How it was run: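 Fluorescence polarization competition: compounds (titration) displace HiFluor-488-labeled Pin1-1b peptide from Pin1 (0.3 uM final) in pH 7.5 HEPES buffer with DTT, 10 min at room temperature; %Activity normalized to no-enzyme wells, curves fitted.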

[4] = target: Phosphoglycerate kinase, glycosomal (Trypanosoma brucei brucei) (UniProt P07378); test: qHTS Validation Assay to Find Inhibitors of Phosphoglycerate Kinase (AID 504547)
How it was run: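 Compounds are pinned into the substrate/PGK mixture, and GAPDH (100nM final) is added to start the reaction by producing 1,3-BPG. After 60 minutes at room temperature, Kinase-Glo Plus is added and luminescence is measured 10 minutes later.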

[5] = target: phosphoglycerate mutase (Leishmania major) (UniProt Q4Q090); test: qHTS Validation Assay to Find Inhibitors of Phosphoglycerate Mutase (AID 504548); settings: Potency: inhibition qHTS; further: series mostly up to about 58 µM
How it was run: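 Lm PGAM 1.25nM final; 100 mM TEA pH 7.6, 5 mM MgCl2, 0.01% Tween-20; 45 min RT; Kinase-GloPlus, 10 min; end-point luminescence. Enzyme-free wells as negative controls.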

[6] = qHTS for Inhibitors of ATXN expression: Validation of Cytotoxic Assay (AID 588349)
How it was run: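 Cytotoxicity counter-screen: HEK293 cells exposed to compound titrations, 72 hr, 37 degrees C. Read-out is intracellular ATP (CellTiter Glo luminescence) as a viability measure.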

[7] = qHTS for Inhibitors of ATXN expression: Validation (AID 588378); further: series mostly up to about 57 µM; nearly all actives have a fitted effect of over 75% in size
How it was run: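 Luminescence from an ATXN2-FFLuc reporter in HEK293 cells served as read-out after 24 h compound treatment at 37 degrees C; CellTiter-Fluor fluorescence was recorded first to assess viability.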

[8] = Validation screen for small molecules that induce DNA re-replication in SW480 colon adenocarcinoma cells (AID 504364)
How it was run: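 Read-out: total Hoechst intensity of nuclei by fluorescence scanning imager; hits raise the fraction of nuclei with elevated DNA content. Cells received compound for 48 hr at 37 C before a 40 min stain.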

[9] = target: Ubiquitin carboxyl-terminal hydrolase 1 (Homo sapiens) (UniProt O94782); test: Inhibitors of USP1/UAF1: Pilot qHTS (AID 504865);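 further: rhodamine fluorescence freed from ubiquitin-rhodamine substrate followed over time; top concentration of the series differs between compounds; nearly all actives have a fitted effect of over 35% in size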
How it was run: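 USP1/UAF1 complex (1nM) preincubated with compound 15 min at room temperature, then Ub-Rho substrate (150nM final) added. Fluorescence read kinetically at 480/540 nm, 6 reads every 60 seconds. Buffer: 50mM HEPES pH 7.8, 0.5mM EDTA, 0.1 mg/ml BSA, 1mM TCEP, 0.01% Tween-20.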

[10] = target: DNA dC->dU-editing enzyme APOBEC-3G (Homo sapiens) (UniProt Q9HC16); test: qHTS for inhibitors of Vif-A3G interactions: Validation (AID 588379)
How it was run: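 Yellow fluorescence (Ex 488, Em 500-530) of Vif-coexpressing HeLa A3G-eYFP cells, scanned by Acumen cytometer, reports blocked A3G degradation. Cells plated at 700/well overnight at 37 deg C before compound addition, then a further overnight compound incubation at 37 deg C.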

[11] = target: Galactokinase (Homo sapiens) (UniProt P51570); test: qHTS Validation Assay for Inhibitors of Human Galactokinase (GALK) (AID 493189)
How it was run: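 GALK (5 nM) with 35 uM ATP and 100 uM galactose in HEPES pH8.0, MgCl2, NaCl, DTT, BSA; 1 h at room temperature. Residual ATP read by Kinase-Glo Plus luminescence after 10 min.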

DNA dC->dU-editing enzyme APOBEC-3G (Homo sapiens), sequence (Q9HC16 whole entry, looked up): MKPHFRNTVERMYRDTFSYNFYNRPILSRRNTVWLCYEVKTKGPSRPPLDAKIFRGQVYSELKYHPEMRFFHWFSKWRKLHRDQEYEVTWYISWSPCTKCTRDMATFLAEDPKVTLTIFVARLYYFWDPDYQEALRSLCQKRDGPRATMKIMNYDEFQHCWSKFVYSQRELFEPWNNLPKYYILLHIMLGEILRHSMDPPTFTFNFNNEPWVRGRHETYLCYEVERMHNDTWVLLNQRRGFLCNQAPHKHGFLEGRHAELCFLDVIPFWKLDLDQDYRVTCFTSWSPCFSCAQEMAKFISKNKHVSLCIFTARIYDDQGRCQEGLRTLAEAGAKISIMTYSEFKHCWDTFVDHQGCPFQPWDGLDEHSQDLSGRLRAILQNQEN
Peptidyl-prolyl cis-trans isomerase NIMA-interacting 1 (Homo sapiens), sequence (Q13526 whole entry, looked up): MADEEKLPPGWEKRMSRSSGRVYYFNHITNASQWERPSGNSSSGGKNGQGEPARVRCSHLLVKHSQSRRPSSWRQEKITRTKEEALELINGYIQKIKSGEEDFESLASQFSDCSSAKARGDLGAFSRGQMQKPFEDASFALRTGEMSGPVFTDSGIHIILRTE
Galactokinase (Homo sapiens), sequence (P51570 whole entry, looked up): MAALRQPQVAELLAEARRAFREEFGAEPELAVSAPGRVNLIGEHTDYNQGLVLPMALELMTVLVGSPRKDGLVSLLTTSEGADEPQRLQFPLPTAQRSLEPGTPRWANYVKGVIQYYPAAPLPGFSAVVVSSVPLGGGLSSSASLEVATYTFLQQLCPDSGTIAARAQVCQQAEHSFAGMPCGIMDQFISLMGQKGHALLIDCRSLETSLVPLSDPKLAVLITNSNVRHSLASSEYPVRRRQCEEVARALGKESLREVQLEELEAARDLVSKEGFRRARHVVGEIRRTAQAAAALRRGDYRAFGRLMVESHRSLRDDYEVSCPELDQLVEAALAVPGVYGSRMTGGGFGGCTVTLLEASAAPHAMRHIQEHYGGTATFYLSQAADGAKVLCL
Ubiquitin carboxyl-terminal hydrolase 1 (Homo sapiens), sequence (O94782 whole entry, looked up): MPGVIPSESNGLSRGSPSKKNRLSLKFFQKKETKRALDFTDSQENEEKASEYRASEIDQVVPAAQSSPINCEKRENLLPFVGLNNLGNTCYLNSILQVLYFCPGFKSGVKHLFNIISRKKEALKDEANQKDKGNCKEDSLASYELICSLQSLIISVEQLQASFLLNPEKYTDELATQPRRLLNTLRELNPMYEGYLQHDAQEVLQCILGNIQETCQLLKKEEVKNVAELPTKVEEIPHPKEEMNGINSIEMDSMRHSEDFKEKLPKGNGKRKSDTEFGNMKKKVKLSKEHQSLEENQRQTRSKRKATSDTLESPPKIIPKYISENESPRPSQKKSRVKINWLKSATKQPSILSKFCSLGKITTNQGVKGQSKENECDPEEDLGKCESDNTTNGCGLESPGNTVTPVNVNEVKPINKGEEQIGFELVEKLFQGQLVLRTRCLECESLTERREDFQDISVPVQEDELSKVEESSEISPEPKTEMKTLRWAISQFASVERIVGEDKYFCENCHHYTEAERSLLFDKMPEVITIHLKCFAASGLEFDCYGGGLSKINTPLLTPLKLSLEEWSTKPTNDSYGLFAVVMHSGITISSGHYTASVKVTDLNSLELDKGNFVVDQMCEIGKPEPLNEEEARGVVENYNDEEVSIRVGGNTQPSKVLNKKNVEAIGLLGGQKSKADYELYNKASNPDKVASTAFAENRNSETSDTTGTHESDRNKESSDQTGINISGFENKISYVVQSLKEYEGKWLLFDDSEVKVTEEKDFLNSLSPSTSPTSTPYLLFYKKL
phosphoglycerate mutase (Leishmania major), sequence (Q4Q090 1-553): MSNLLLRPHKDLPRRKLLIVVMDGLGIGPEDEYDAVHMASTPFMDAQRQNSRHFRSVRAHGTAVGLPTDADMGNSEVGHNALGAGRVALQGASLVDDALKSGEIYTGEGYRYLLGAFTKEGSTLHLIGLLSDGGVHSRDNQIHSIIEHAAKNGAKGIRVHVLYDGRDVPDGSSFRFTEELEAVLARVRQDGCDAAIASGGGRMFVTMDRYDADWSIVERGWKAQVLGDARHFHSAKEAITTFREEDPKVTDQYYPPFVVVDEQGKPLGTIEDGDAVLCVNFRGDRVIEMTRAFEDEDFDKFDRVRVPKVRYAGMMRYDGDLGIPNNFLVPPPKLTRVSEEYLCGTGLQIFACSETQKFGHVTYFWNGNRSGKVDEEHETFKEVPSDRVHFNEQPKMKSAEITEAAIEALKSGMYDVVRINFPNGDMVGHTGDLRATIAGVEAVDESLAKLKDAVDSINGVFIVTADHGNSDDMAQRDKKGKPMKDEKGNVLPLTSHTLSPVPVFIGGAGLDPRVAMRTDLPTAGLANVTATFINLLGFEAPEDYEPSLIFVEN
Phosphoglycerate kinase, glycosomal (Trypanosoma brucei brucei), sequence (P07378 whole entry, looked up): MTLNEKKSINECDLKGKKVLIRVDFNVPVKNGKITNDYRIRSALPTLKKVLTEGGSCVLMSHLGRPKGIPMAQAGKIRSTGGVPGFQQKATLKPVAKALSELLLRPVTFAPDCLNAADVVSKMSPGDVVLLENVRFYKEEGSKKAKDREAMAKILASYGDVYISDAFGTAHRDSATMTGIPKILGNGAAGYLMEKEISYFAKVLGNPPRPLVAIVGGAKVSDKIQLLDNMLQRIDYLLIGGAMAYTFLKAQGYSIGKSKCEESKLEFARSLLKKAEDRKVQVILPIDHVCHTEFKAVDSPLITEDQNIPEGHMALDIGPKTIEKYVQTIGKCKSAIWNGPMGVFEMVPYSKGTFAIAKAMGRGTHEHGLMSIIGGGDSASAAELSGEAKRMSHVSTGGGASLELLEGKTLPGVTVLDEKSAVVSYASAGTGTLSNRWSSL

Row | SMILES | Potency [1] | viability change [1] | outcome [2] | Potency [3] | Potency [4] | Potency [5] | Potency [6] | Potency [7] | Potency [8] | Potency [9] | Potency [10] | Potency [11]
1 | COc1ccc(CCn2nnnc2C2(c3ccc(C)cc3)CC2)cc1 | inactive | 2.86% | inactive | inactive | inactive | inactive | inactive | inactive | – | – | – | –
2 | Cc1cc2c(cc1Cl)N(C(=O)Nc1ccnc3ccccc13)CC2 | inactive | 1.57% | inactive | inactive | inactive | – | inactive | inactive | inactive | inactive | – | –
3 | NC[C@@H]1O[C@H](c2ccccc2)Cc2c1ccc(O)c2O | inactive | -1.5% | inactive | inactive | inactive | inactive | inactive | – | – | inactive | inactive | –
4 | Cn1c(=O)c2[nH]c(-c3ccc(S(=O)(=O)O)cc3)nc2n(C)c1=O | inactive | -2.21% | inactive | inactive | inactive | inactive | inactive | – | inactive | – | – | –
5 | CC(=O)O[C@H]1Cc2ccccc2N(C(N)=O)c2ccccc21 | inactive | -3.02% | inactive | inactive | inactive | inactive | – | inactive | – | inactive | – | –
6 | O=C(O)C1CCNCC1 | inactive | -14.4% | inactive | inactive | inactive | inactive | inactive | inactive | inactive | inactive | – | –
7 | OC[C@H]1O[C@H](n2cnc3c(N[C@H]4CCC[C@@H]4O)ncnc32)[C@H](O)[C@@H]1O | inactive | 2.15% | inactive | inactive | inactive | inactive | inactive | inactive | – | inactive | – | –
8 | C[N+](C)(C)CC=O | inactive | 2.93% | inactive | inactive | inactive | – | inactive | inactive | inactive | inactive | – | –
9 | COC(=O)C1=C(C)NC(C)=C([N+](=O)[O-])C1c1ccccc1C(F)(F)F (stereo not given) | inactive | -10.2% | inactive | inactive | – | – | inactive | inactive | inactive | – | – | –
10 | N=C(N)c1ccc(OCCCCCOc2ccc(C(=N)N)cc2)cc1 (tested in a mixture with another compound) | inactive | -17% | inactive | inactive | – | inactive | inactive | inactive | inactive | inactive | – | –
11 | O=C(O)C1=CCCNC1 | inactive | 5.73% | inactive | inactive | inactive | inactive | inactive | inactive | inactive | inactive | inactive | –
12 | c1ccc(C(NCc2cccnc2)(c2ccccc2)c2ccccc2)cc1 | inactive | 7.92% | inactive | inactive | inactive | inactive | – | – | – | – | – | –
13 | CN1Cc2sccc2C(c2ccc(O)c(O)c2)C1 (stereo not given) | inactive | 12.4% | inactive | inactive | inactive | inactive | – | inactive | – | inactive | – | –
14 | C=CCN1CCc2cc(O)c(O)cc2C(c2ccccc2)C1 (stereo not given) | inactive | -2.64% | inactive | inactive | – | inactive | – | – | inactive | inactive | – | –
15 | Nc1nc2c(cnn2CCc2ccccc2)c2nc(-c3ccco3)nn12 | inactive | -1.96% | inactive | inactive | inactive | inactive | inactive | inactive | – | inactive | – | –
16 | CC(=O)[C@H]1CCC2C3CC=C4C[C@@H](OS(=O)(=O)O)CC[C@]4(C)C3CC[C@@]21C (stereo not given in full) | inactive | 2.24% | inactive | inactive | – | inactive | inactive | inactive | inactive | inactive | – | –
17 | Nc1nc2c(nc(Br)n2C2OC3COP(=O)(O)O[C@@H]3C2O)c(=O)[nH]1 (stereo not given in full) | inactive | 2.34% | inactive | inactive | inactive | inactive | inactive | inactive | – | inactive | – | –
18 | C[C@](Cc1ccc(O)c(O)c1)(NN)C(=O)O | inactive | -1.27% | inactive | inactive | inactive | inactive | inactive | inactive | – | inactive | – | –
19 | NC1CONC1=O (stereo not given) | inactive | 2.91% | inactive | inactive | inactive | inactive | inactive | inactive | inactive | inactive | – | –
20 | N[C@H](C(=O)O)[C@H](Cc1ccccc1)C(=O)O | inactive | -3.91% | inactive | inactive | inactive | inactive | – | inactive | – | inactive | – | –
21 | Nc1ncnc2c1nc(Sc1ccc(Cl)cc1)n2[C@H]1OC2COP(=O)(O)O[C@@H]2C1O (stereo not given in full) | inactive | 3.2% | inactive | inactive | inactive | inactive | inactive | inactive | – | inactive | – | –
22 | CN1CCc2cc(Cl)c(O)cc2[C@@H](c2ccccc2)C1 | inactive | 5.24% | inactive | inactive | – | inactive | – | inactive | – | inactive | inactive | –
23 | c1ccc(C2CN3CCSC3=N2)cc1 (stereo not given) | inactive | 5.53% | – | inactive | inactive | inactive | inactive | inactive | inactive | inactive | – | inactive
24 | O=C(O)CCC(=O)N1CCCC1C(=O)O (stereo not given) | inactive | -2.91% | – | inactive | inactive | inactive | inactive | inactive | inactive | inactive | – | inactive
25 | c1ccc2c(c1)CCC[C@H]2Nc1nc2ccccc2[nH]1 | inactive | -8.96% | – | inactive | inactive | inactive | inactive | inactive | – | inactive | – | –
26 | CC(N)(C(=O)O)c1ccc(C(=O)O)cc1 (stereo not given) | inactive | 1.94% | – | – | inactive | inactive | – | inactive | inactive | inactive | – | inactive
